What all share (conditions): mRNA level, 48 h; actives raise or lower the signal
Read-out in experiment [1]: Paternally Expressed 10 (PEG10), PEG10 (gene 23089)
In words: LTEA_HepaRG_PEG10: Life Technologies and Expression Analysis (LTEA) Assay for Paternally Expressed 10 (PEG10) using HepaRG (AID 2283520). The essentials:
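Differentiated HepaRG cells exposed 48 h in serum-free induction medium to eight half-log concentrations topping at 100 uM, 0.5% DMSO, in duplicate. PEG10 mRNA quantified by TaqMan qRT-PCR, normalized to ACTB, GAPDH and POLR2A; bidirectional fit versus DMSO.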

Read-out in experiment [2]: Nuclear factor NF-kappa-B p105 subunit (Homo sapiens) (UniProt P19838)
In words: LTEA_HepaRG_NFKB1: Life Technologies and Expression Analysis (LTEA) Assay for Nuclear Factor Kappa B Subunit 1 (NFKB1) using HepaRG (AID 2283521).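 Note: TaqMan qRT-PCR transcript normalised to ACTB GAPDH and POLR2A housekeeping genes.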 In a few lines: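 Human HepaRG cells receive eight half-log concentrations, highest 100 uM, for 48 h. NFKB1 expression is then quantified by qRT-PCR and analysed for up- or down-regulation relative to 0.5% DMSO vehicle.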

Read-out in experiment [3]: Protein phosphatase 2A (PPP2R4), PTPA (gene 5524)
Briefly: LTEA_HepaRG_PPP2R4: Life Technologies and Expression Analysis (LTEA) Assay for Protein phosphatase 2A (PPP2R4) using HepaRG (AID 2283522). In a few lines:
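Differentiated human HepaRG cells in serum-free induction medium were exposed 48 h to 8 concentrations (top 100 µM, half-log steps, duplicate) in 0.5% DMSO. PPP2R4 mRNA was measured by TaqMan qRT-PCR, normalised to ACTB, GAPDH and POLR2A, and fitted bidirectionally versus DMSO.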

Read-out in experiment [4]: Phosphatase and tensin (PTEN), PTEN (gene 5728)
In words: LTEA_HepaRG_PTEN: Life Technologies and Expression Analysis (LTEA) Assay for Phosphatase and tensin (PTEN) using HepaRG (AID 2283523). In a few lines:
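Read-out is PTEN transcript level by multiplexed TaqMan qRT-PCR after 48 h chemical treatment of human HepaRG cultures in serum-free induction medium. Concentrations spanned 100 uM downward in half-log steps, 0.5% DMSO throughout; activity fitted in both directions against vehicle.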

Read-out in experiment [5]: Pyruvate Dehydrogenase Kinase 4 (PDK4), PDK4 (gene 5166)
In words: LTEA_HepaRG_PDK4: Life Technologies and Expression Analysis (LTEA) Assay for Pyruvate Dehydrogenase Kinase 4 (PDK4) using HepaRG (AID 2283525). The essentials:
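In this multiplexed human HepaRG expression assay, cells are treated 48 h with test chemicals across an eight-point range starting at 100 uM. PDK4 mRNA changes, normalized to ACTB/GAPDH/POLR2A, are fitted in both directions relative to vehicle.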

Read-out in experiment [6]: NAD(P)H dehydrogenase [quinone] 1 (NQO1), NQO1 (gene 1728)
In words: LTEA_HepaRG_NQO1: Life Technologies and Expression Analysis (LTEA) Assay for NAD(P)H dehydrogenase [quinone] 1 (NQO1) using HepaRG (AID 2283526). The essentials: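 Differentiated human HepaRG cells in serum-free induction medium, dosed in duplicate for 48 h at 8 half-log concentrations up to 100 uM in 0.5% DMSO. NQO1 mRNA by qRT-PCR normalized to ACTB, GAPDH, POLR2A; bidirectional fit versus DMSO baseline.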

Read-out in experiment [7]: succinate dehydrogenase complex iron sulfur subunit B (SDHB), SDHB (gene 6390)
Briefly: LTEA_HepaRG_SDHB: Life Technologies and Expression Analysis (LTEA) Assay for succinate dehydrogenase complex iron sulfur subunit B (SDHB) using HepaRG (AID 2283528). The essentials: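 A human HepaRG culture in serum-free induction medium received test chemicals for 48 h over an eight-point range capped at 100 uM. SDHB expression change was quantified by qRT-PCR.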

Read-out in experiment [8]: Signal transducer and activator of transcription 3 (Homo sapiens) (UniProt P40763)
In words: LTEA_HepaRG_STAT3: Life Technologies and Expression Analysis (LTEA) Assay for Signal transducer and activator of transcription (STAT3) using HepaRG (AID 2283529). In a few lines:
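Read-out is STAT3 mRNA level by qRT-PCR, normalized to three housekeeping genes, in human HepaRG liver cells treated for 48 h. Concentrations ran from 100 uM downward in half-log steps; curves were fitted for gain or loss relative to 0.5% DMSO.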

Read-out in experiment [9]: solute carrier (SLCO1B1), SLCO1B1 (gene 10599)
Briefly: LTEA_HepaRG_SLCO1B1: Life Technologies and Expression Analysis (LTEA) Assay for solute carrier (SLCO1B1) using HepaRG (AID 2283530). In a few lines: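 Human HepaRG cultures treated for 48 h with an eight-concentration half-log series topping at 100 uM; SLCO1B1 measured by qRT-PCR and fitted bidirectionally relative to DMSO.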

Read-out in experiment [10]: sulfotransferase 2A1 (SULT2A1), SULT2A1 (gene 6822)
Briefly: LTEA_HepaRG_SULT2A1: Life Technologies and Expression Analysis (LTEA) Assay for sulfotransferase 2A1 (SULT2A1) using HepaRG (AID 2283531). The essentials: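 Gene-expression endpoint in a human liver cell line: SULT2A1 mRNA change after 48 h chemical treatment, curves fitted in both directions relative to 0.5% DMSO vehicle. Concentrations spanned eight half-log steps from 100 uM.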

Read-out in experiment [11]: Transforming Growth Factor (TGFA), TGFA (gene 7039)
Briefly: LTEA_HepaRG_TGFA: Life Technologies and Expression Analysis (LTEA) Assay for Transforming Growth Factor (TGFA) using HepaRG (AID 2283532). The essentials: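 HepaRG (human liver line), 48 h exposure, 8 conc. half-log down from 100 uM, 0.5% DMSO vehicle, duplicates; serum-free induction medium. TGFA mRNA by TaqMan qRT-PCR, ACTB/GAPDH/POLR2A normalization; gain/loss fit vs DMSO.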

Read-out in experiment [12]: Transforming Growth Factor (TGFB1), TGFB1 (gene 7040)
In words: LTEA_HepaRG_TGFB1: Life Technologies and Expression Analysis (LTEA) Assay for Transforming Growth Factor (TGFB1) Transporter using HepaRG (AID 2283533). The essentials:
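Eight-point concentration-response (max 100 uM, half-log) in HepaRG under serum-free induction conditions, 48 h. TGFB1 mRNA by qRT-PCR, housekeeping-normalized.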

Read-out in the next experiment: TIMP1, TIMP1 (gene 7076)
In words: LTEA_HepaRG_TIMP1: Life Technologies and Expression Analysis (LTEA) Assay for TIMP1 using HepaRG (AID 2283534).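 For outcome: TaqMan qRT-PCR signal normalized to ACTB GAPDH and POLR2A housekeeping genes.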 The essentials:
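TIMP1 induction or repression in HepaRG cells after 48 h chemical exposure (eight concentrations, highest 100 uM), assessed by normalized qRT-PCR with bidirectional fitting to DMSO controls.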

Read-out in experiment [13]: Tumor necrosis factor receptor 1 (TNFRSF1A), TNFRSF1A (gene 7132)
In words: LTEA_HepaRG_TNFRSF1A: Life Technologies and Expression Analysis (LTEA) Assay for Tumor necrosis factor receptor 1 (TNFRSF1A) using HepaRG (AID 2283535). In a few lines:
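Assay uses 48 h chemical treatment of differentiated HepaRG monolayers, tested in duplicate at eight concentrations from 100 uM downward in 0.5% DMSO. mRNA is normalized to ACTB, GAPDH and POLR2A, with induction or suppression fitted relative to vehicle.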

Read-out in experiment [14]: Thyroid Hormone Responsive (THRSP), THRSP (gene 7069)
In words: LTEA_HepaRG_THRSP: Life Technologies and Expression Analysis (LTEA) Assay for Thyroid Hormone Responsive (THRSP) using HepaRG (AID 2283536). The essentials: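 mRNA induction or loss relative to 0.5% DMSO vehicle was fitted bidirectionally across an eight-point curve whose highest exposure was 100 uM. Human HepaRG liver cells received chemicals in duplicate over 48 h before RNA extraction.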

Read-out in experiment [15]: Cellular tumor antigen p53 (Homo sapiens) (UniProt P04637)
Briefly: LTEA_HepaRG_TP53: Life Technologies and Expression Analysis (LTEA) Assay for Tumor Protein P53 (TP53) using HepaRG (AID 2283537). The essentials:
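Gain or loss of TP53 mRNA signal is scored relative to 0.5% DMSO after 48 h chemical treatment of HepaRG liver cells, tested in duplicate at eight half-log concentrations up to 100 uM.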

Read-out in experiment [16]: UDP glucuronosyltransferase (UGT1A1), UGT1A1 (gene 54658)
Briefly: LTEA_HepaRG_UGT1A1: Life Technologies and Expression Analysis (LTEA) Assay for UDP glucuronosyltransferase (UGT1A1) using HepaRG (AID 2283538). The essentials: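 HepaRG cells, 0.5% DMSO vehicle, 48 h exposure in serum-free induction medium to 8-point half-log series topping at 100 uM, in duplicate. UGT1A1 mRNA by Fluidigm qRT-PCR, normalized to ACTB/GAPDH/POLR2A; bidirectional fit versus DMSO.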

Read-out in experiment [17]: Nuclear factor erythroid 2-related factor 2 (Homo sapiens) (UniProt Q16236)
Briefly: LTEA_HepaRG_NFE2L2: Life Technologies and Expression Analysis (LTEA) Assay for Nuclear factor erythroid 2-related factor 2 (NFE2L2) Transcription Factor using HepaRG (AID 2283527).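 Note: TaqMan qRT-PCR transcript level normalised to ACTB GAPDH and POLR2A housekeeping genes.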 In a few lines: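 Transcript level of NFE2L2 is the read-out, measured by microfluidic TaqMan qRT-PCR and normalized to three housekeeping genes. Human HepaRG cultures received test chemical for 48 h at up to 100 uM in half-log steps. Gain or loss of signal is fitted relative to 0.5% DMSO.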

Activity calls are given as the source filed them. Rule for the calls: active = hit-call score of the fitted dose curve at least 0.9, where 1 is the maximum; inactive = score below 0.9.

Sequence of Signal transducer and activator of transcription 3 (Homo sapiens) (P40763 whole entry, looked up): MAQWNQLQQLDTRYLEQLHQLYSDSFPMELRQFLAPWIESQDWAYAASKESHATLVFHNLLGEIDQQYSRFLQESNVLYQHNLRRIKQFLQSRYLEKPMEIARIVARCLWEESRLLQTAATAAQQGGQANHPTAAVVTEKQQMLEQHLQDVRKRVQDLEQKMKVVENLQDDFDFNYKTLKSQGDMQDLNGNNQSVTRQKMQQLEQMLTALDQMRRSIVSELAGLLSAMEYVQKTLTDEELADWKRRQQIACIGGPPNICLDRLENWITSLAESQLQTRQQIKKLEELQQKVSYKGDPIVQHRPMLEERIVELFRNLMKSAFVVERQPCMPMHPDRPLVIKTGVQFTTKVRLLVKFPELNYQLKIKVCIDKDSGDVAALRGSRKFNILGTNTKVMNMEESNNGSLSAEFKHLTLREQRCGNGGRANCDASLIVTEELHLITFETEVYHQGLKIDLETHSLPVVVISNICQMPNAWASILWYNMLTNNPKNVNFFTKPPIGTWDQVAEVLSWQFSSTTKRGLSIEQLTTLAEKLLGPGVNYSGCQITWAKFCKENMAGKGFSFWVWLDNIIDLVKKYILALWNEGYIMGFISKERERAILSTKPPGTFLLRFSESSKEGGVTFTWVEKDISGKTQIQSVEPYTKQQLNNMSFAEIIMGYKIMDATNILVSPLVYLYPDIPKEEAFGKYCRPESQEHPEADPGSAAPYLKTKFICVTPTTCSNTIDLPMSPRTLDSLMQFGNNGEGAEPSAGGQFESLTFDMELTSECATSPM
Sequence of Cellular tumor antigen p53 (Homo sapiens) (P04637 whole entry, looked up): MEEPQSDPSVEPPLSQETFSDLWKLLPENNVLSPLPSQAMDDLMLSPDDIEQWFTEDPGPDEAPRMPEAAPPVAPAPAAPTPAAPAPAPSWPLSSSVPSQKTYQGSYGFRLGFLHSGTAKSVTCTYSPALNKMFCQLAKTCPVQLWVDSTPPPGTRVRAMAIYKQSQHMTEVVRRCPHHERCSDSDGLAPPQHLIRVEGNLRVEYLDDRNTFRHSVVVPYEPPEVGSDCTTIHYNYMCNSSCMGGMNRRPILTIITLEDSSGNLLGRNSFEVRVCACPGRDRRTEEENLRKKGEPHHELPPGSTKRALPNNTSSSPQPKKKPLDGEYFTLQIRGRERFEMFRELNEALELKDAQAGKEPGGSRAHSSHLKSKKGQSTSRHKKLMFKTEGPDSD
Sequence of Nuclear factor NF-kappa-B p105 subunit (Homo sapiens) (P19838 whole entry, looked up): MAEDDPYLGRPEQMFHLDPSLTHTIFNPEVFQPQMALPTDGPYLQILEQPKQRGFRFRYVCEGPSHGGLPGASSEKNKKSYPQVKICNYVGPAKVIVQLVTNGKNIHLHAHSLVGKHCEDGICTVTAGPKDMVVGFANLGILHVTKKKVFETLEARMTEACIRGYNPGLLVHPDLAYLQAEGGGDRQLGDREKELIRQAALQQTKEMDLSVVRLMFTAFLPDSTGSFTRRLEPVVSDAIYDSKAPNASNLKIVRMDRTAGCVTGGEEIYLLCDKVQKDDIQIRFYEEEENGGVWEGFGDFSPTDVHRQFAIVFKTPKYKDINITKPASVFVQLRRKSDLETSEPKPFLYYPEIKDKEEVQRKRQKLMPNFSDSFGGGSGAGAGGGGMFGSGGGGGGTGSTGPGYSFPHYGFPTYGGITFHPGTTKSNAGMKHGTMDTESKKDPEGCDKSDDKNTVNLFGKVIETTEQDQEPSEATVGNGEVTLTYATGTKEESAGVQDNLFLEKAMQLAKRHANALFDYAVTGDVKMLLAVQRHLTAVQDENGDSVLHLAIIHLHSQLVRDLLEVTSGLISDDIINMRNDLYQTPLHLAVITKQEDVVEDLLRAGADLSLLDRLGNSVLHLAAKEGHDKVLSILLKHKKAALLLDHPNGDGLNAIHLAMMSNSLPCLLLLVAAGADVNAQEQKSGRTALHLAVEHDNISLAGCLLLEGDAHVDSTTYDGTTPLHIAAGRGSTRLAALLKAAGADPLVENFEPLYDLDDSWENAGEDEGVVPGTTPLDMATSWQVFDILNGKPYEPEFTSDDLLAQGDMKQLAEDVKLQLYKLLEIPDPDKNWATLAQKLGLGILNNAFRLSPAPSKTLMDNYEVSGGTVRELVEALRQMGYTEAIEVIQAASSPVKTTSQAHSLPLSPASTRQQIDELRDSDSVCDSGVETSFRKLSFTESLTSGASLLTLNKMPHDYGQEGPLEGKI
Sequence of Nuclear factor erythroid 2-related factor 2 (Homo sapiens) (Q16236 whole entry, looked up): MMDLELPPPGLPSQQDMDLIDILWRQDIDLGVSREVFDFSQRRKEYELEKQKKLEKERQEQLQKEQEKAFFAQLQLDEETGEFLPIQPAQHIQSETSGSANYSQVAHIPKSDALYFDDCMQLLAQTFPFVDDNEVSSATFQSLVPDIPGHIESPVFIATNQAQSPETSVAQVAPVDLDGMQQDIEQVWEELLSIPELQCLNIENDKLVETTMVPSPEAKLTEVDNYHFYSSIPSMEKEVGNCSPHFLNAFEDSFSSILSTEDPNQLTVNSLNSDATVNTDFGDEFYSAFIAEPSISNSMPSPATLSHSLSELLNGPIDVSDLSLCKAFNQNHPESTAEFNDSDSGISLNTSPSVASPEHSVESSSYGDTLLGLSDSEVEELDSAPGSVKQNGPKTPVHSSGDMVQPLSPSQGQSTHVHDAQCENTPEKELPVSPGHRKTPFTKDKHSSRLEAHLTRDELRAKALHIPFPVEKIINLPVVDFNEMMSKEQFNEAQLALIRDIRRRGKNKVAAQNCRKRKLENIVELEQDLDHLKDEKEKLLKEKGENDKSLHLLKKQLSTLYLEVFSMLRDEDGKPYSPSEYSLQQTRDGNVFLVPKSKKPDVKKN

Consider `CCCOC(=O)c1ccc(C(=O)OCCC)nc1`, for which the compound was called inactive in experiment [1], in experiment [2], in experiment [3], in experiment [4], in [5] and in [6]. The call in experiment [7], in experiment [8], in [9], in experiment [10], in [11] and in experiment [12] was inactive. Moreover, the outcome with TIMP1, TIMP1 (gene 7076) was “inactive”; in experiment [13], “inactive”; in experiment [14] it was “inactive”; in [15], “inactive”; in [16], “inactive”.
Usually AC50 stands for the concentration giving half of the maximal activity seen. As to `CCCCC(CC)CN1C(=O)C2C3C=CC(C3)C2C1=O` (configuration not stated), the AC50 was 1.98 µM (active) in experiment [1]; 50 µM (active) in experiment [3]; 81.3 µM (active) in [5]; 86.1 µM (active) in experiment [10]; 78.8 µM (active) in [12]; 22.9 µM (active) in [14]. Besides, the AC50 in [16] is 88.5 µM (active). The result in experiment [2], in experiment [4], in [6], in experiment [7], in [8] and in experiment [9] was inactive. Besides, the outcome in [11] is “inactive”; with TIMP1, TIMP1 (gene 7076), “inactive”; in [13], “inactive”; in experiment [15], “inactive”.
On to `CC(=O)[C@H]1CC[C@H]2[C@@H]3CCC4=CC(=O)CC[C@]4(C)[C@H]3CC[C@]12C`, for which the AC50 is 7.52 µM (active) in experiment [1]; 87.5 µM (active) in experiment [3]; 87.5 µM (active) in experiment [4]; 22.9 µM (active) in experiment [5]; 62.1 µM (active) in experiment [6]; 88.6 µM (active) in [7]. Further, the AC50 in [8] is 63.1 µM (active); in [9] it was 75.2 µM (active); in experiment [10] it was 38.5 µM (active); in experiment [11], 33.1 µM (active); in [12], 91.8 µM (active); with TIMP1, TIMP1 (gene 7076), 22.2 µM (active). For the same compound, the AC50 in [13] is 90.6 µM (active); in experiment [16], 37.9 µM (active). For the same compound, the compound was called inactive in experiment [17], in experiment [14] and in experiment [15].
For `CCC(C)OC(=O)N1CCCCC1CCO` (configuration not stated), the outcome in experiment [1], in experiment [2], in experiment [3], in experiment [4], in experiment [5] and in experiment [6] was inactive. Also, the outcome in [7], in [8], in experiment [9], in experiment [10], in experiment [11] and in experiment [12] was inactive. For the same compound, the outcome in the experiment with TIMP1, TIMP1 (gene 7076) was “inactive”; in experiment [13] it was “inactive”; in experiment [14], “inactive”; in experiment [15], “inactive”. Moreover, in experiment [16], the concentration at half-maximal activity (AC50) is 34.2 µM (active).
Turning to `CCCCOC(=O)C(C)Oc1ccc(Oc2ccc(C(F)(F)F)cn2)cc1` (configuration not stated), the outcome in [1], in experiment [2], in experiment [3], in [4], in [5] and in experiment [6] was inactive. The call in experiment [7], in experiment [8], in experiment [9], in experiment [10], in [11] and in experiment [12] was inactive. Also, the outcome with TIMP1, TIMP1 (gene 7076) is “inactive”; in experiment [13], “inactive”; in [14] it was “inactive”; in experiment [15], “inactive”; in [16], “inactive”.
As for `CN(C)C(=O)Nc1ccc(Cl)c(Cl)c1`, the AC50 in experiment [1] was 63.8 µM (active); in [14] it was 27.2 µM (active); in experiment [16] it was 23.5 µM (active). The result in [3], in [4], in experiment [5], in experiment [6], in experiment [7] and in experiment [8] was inactive. The outcome was “inactive” in experiment [9]; “inactive” in [10]; “inactive” in experiment [11]; “inactive” in experiment [12]; “inactive” in the experiment with TIMP1, TIMP1 (gene 7076); “inactive” in experiment [13]. Besides, the compound was classed as inactive in [15].
With `CCOC(=O)C(C)Oc1ccc(Oc2cnc3cc(Cl)ccc3n2)cc1` (configuration not stated), the result in [1], in [3], in experiment [4], in experiment [6], in [17] and in experiment [7] was inactive. The outcome was “inactive” in [8]; “inactive” in experiment [9]; “inactive” in experiment [11]; “inactive” in experiment [12]; “inactive” with TIMP1, TIMP1 (gene 7076); “inactive” in [13]. The call in [14] and in [16] was inactive. Moreover, the values for the AC50 in [5] and in [10] were 70 µM (active) and 2.34 µM (active), respectively.

Values taken from PubChem BioAssay (EPA / NIEHS).
